“And” between values parts separate entries of the source, which are not always exact repeats. Equal entries are not always repeated. Among all 16,000 compounds or so, about 4,000 (25%) were called active. Not shown: some 26% with an inconclusive outcome. Only a sample is shown. A number with no mark means an inactive call. Calls come from the whole dose curve; as a rule, active = well fitted curve in the direction sought with a large enough effect; inconclusive = small, poorly fitted or top-dose-only effect, or effect the other way; inactive = no such curve, though single readings can be large or run the other way.
% is set by controls: 0 for no effect and ±100 for the full control effect.

Cytochrome P450 2C9 (Homo sapiens), sequence (P11712 whole entry, looked up): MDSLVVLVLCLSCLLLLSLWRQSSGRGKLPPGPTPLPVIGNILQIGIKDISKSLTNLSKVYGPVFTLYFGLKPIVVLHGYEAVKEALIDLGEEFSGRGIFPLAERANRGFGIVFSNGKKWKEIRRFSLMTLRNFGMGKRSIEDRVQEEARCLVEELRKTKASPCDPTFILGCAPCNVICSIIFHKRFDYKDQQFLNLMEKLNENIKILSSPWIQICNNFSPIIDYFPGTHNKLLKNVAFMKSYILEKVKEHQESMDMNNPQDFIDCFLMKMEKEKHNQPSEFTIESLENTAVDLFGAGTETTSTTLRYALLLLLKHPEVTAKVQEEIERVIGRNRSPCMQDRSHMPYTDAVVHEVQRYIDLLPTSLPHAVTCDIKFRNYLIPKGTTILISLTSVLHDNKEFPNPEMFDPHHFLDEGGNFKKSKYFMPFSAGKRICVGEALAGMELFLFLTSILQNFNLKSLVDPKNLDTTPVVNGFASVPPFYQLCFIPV

This assay addresses Cytochrome P450 2C9 (Homo sapiens) (UniProt P11712). The assay is described as follows: Cytochrome panel assay with activity outcomes. To be noted: recombinant CYP, pro-luciferin dealkylation, luminescence, p450-cyp2c9; series mostly up to 57.1 µM; activity, negative = inhibition: at the top concentration.
As to `Cc1cnc(CNc2ccnc(-c3c(C)noc3C)n2)cn1`, the activity, negative = inhibition is 19.4% [at 2.29 µM].
`COc1ccc(NC(=O)N2CC3(CCN(C(=O)c4ccc(OC)cc4)CC3)C2)cc1`: the “activity, negative = inhibition” value is 9.75%.
As usually defined, the AC50 is the concentration at which the activity in the assay is half-maximal. As for `C/C(CCN1CCCCc2nc(C)c(C)cc21)=N\OC[C@@H](C)[C@H](OCc1ccccc1)C(C)C`, the activity, negative = inhibition is -7.17% [at 11.4 µM].
With `COc1ccc(-n2cnc3sc(-c4ccccc4)cc3c2=O)cc1`, the “activity, negative = inhibition” value is -26.2%.
`O=C(Cn1cc(C(=O)c2ccco2)c2ccccc21)NCc1ccco1`: the AC50 was 14.1 µM (active).
`COc1ccc(O[C@H]2C=C[C@@H](c3ccccc3)O[C@@H]2CON=C(C)C)cc1`: the “activity, negative = inhibition” value is 11.9% [at 11.4 µM].
Take `COCCCNC(=O)c1c(N)n(/N=C/c2ccccn2)c2nc3ccccc3nc12`: the AC50 was 5.62 µM (active).
Turning to `COC(=O)C/C=C\[C@@H](C)[C@@H](/C=N\OC[C@@H]1O[C@H](c2ccccc2)C=C[C@@H]1Oc1ccc(OC)cc1)NS(=O)(=O)c1ccc(C)cc1`, the AC50 was 1.26 µM (active).
As to `OC[C@@H]1O[C@@H](N2CCN([C@@H]3O[C@@H](CO)[C@@H](O)[C@H](O)[C@H]3O)CC2)[C@@H](O)[C@H](O)[C@H]1O`, the activity, negative = inhibition was 7.18% [at 11.4 µM].
With `CC(C)NC(=O)N1CCCC2(CCN(C(=O)c3cccn3C)CC2)C1`, the “activity, negative = inhibition” value was -10.5%.
`N=C(N)SCc1nc(-c2ccc(Cl)cc2)no1`: the AC50 is 3.98 µM (active).
Same read-out and setting: next, `COCCN=C1Sc2nc3c(C)cccc3cc2CN1Cc1ccco1`: 4.47 µM (active).
On to `CCCCCSc1nncc(=O)[nH]1`, for which the AC50 was 4.47 µM (active).
On to `COc1cccc(-n2ccnc2SCC(=O)Nc2nccs2)c1`, for which the AC50 was 11.2 µM (active).
On to `CCCCN1C(=O)NC(NC(=O)c2ccco2)(C(F)(F)F)C1=O` (centres undefined), for which the AC50 was 12.6 µM (active).
Consider `CCN1CNC(=S)N(c2cc(C)ccc2C)C1`, for which the “activity, negative = inhibition” value was 0.18%.
For the compound `C=CC[C@@H](C(=O)O)c1ccccc1`, the activity, negative = inhibition was -1.11% [at 11.4 µM].
Turning to `Cc1cc(C(=O)NCc2ccccc2)no1`, the “activity, negative = inhibition” value is -34.4%.
Turning to `CC(C)CNC(=S)N1CCN(C)CC1`, the “activity, negative = inhibition” value was -15.7%.
Turning to `c1ccc2c(NC3CCNCC3)nc(-c3ccoc3)nc2c1`, the activity, negative = inhibition was -0.161% [at 2.29 µM].
Take `O=c1cnc2cnc(Oc3cccc(Cl)c3)nc2n1Cc1ccc(F)cc1`: the AC50 was 7.94 µM (active).
As to `COC(=O)c1sccc1NC(=O)c1cc(-c2cc(C)ccc2C)nc2ccccc12`, the “activity, negative = inhibition” value was -53%.
On the same count and under the same terms, next, `O=C(O)[C@@H]1C[C@@H](C(=O)O)N1`: -20.1%; `Cc1noc(C)c1-c1cncnc1N1CCN(C)CC1`: 15.2% [at 2.29 µM].
Consider `CN1/C(=C\C=[N+](C)c2ccccc2)C(C)(C)c2ccccc21`, for which the “activity, negative = inhibition” value is 1.48%.
Turning to `CC(=O)NC(CCS(C)(=O)=O)C(=O)Nc1c(F)cccc1F` (centres undefined), the “activity, negative = inhibition” value was -3.82%.
As to `COCCn1c(=O)c(-c2cccc(C#N)c2)nc2cnc(N3CCNCC3)nc21`, the AC50 was 3.98 µM (active).
Consider `CCOc1ccc(C(=O)NC(=S)N(Cc2ccccc2)Cc2ccccc2)cc1`, for which the AC50 is 10 µM (active).
For `CC(=O)OC[C@@H]1O[C@@H](O/N=C2/C[C@@H](O)[C@@H](O)[C@@H]3[C@@H]4C(=O)N(C(C)(C)C)C(=O)[C@H]4CC[C@H]23)[C@H](OC(C)=O)[C@H](OC(C)=O)[C@@H]1OC(C)=O`, the activity, negative = inhibition is 2.66% [at 11.4 µM].
On to `CCCC(=O)NC(Nc1ccccc1F)C(Cl)(Cl)Cl` (centres undefined), for which the AC50 was 8.91 µM (active).
As to `COc1cccc(-c2cc(C(F)(F)F)nc(N3CCOCC3)n2)c1`, the AC50 was 15.8 µM (active).
With `CSCC[C@@H]1NC(=O)C/C=C\[C@@H](C)COC(=O)[C@H](C)COC1=O`, the activity, negative = inhibition is -7.38% [at 11.4 µM].
On the same count and under the same terms, next, `O=C(O)CCSCc1ccccc1`: 24.2% [at 11.4 µM].
As for `CCC/C=C(\CCC)C(NC(=O)c1cccs1)c1ccc(C(=O)OC)cc1` (centres undefined), the AC50 is 2 µM (active).
With `CCc1cc2c(nc1CC)CCN(CC/C(C)=N/O[C@@H](C)c1cc(-c3c(C)cc(C)cc3C)no1)C2`, the “activity, negative = inhibition” value was 8.77% [at 11.4 µM].
In the case of `Cc1ccc(N=Nc2ccc(N)cc2C)c(S(N)(=O)=O)c1`, the activity, negative = inhibition was -8.16% [at 11.4 µM].
On to `CCC(CC)C(=O)Nc1c2c(nn1-c1ccc(OC)cc1)CS(=O)(=O)C2`, for which the AC50 was 7.94 µM (active).
For the compound `CCN1C(=O)[C@H]2[C@H]3[C@H](O)[C@H](O)C/C(=N/OC[C@@H](O)COCc4ccco4)[C@H]3CC[C@@H]2C1=O`, the activity, negative = inhibition was 1.57% [at 11.4 µM].
For the compound `COc1cccc2c1C(=N)c1c(O)c3c(c(O)c1C2=O)C[C@](O)(C(C)=O)C[C@@H]3O[C@H]1C[C@H](N)[C@@H](O)[C@H](C)O1`, the activity, negative = inhibition is -16.6% [at 11.4 µM].
With `COC(=O)CSC(C(=O)Nc1ccc(C)c(C)c1)c1ccccc1` (centres undefined), the AC50 was 1.78 µM (active).
`COc1cccc(/C=N/Nc2nc(N3CCCC3)nc(N3CCCC3)n2)c1O`: the AC50 was 12.6 µM (active).
On to `COc1ccc(-c2nc3cnc(N4CCN(C)CC4)nc3n(CCc3ccccc3)c2=O)cc1`, for which the “activity, negative = inhibition” value was 2.38%.
On the same count and under the same terms, for `COc1cccc(Nc2ncc3ncc(=O)n(CCC#N)c3n2)c1` the value was -9.1%; for `Cn1c(=O)c(-c2ccccc2)nc2cncnc21`, 5.36%; for `N=C1CCC[C@@H]1C(=S)SCCC(N)=O`, 17.6% [at 11.4 µM].
For the compound `COC(=O)C/C=C\[C@@H](C)[C@@H](/C=N\O[C@@H](C)c1cn([C@H](CO)Cc2ccccc2)nn1)OC`, the activity, negative = inhibition is -11.4% [at 11.4 µM] and -9% [at 11.4 µM].
Take `CSCC[C@@H]1NC(=O)C/C=C\[C@@H](C)COC(=O)[C@@H](C)COC1=O`: the activity, negative = inhibition is 14.5% [at 11.4 µM].
In the case of `Cc1ccc(C(=O)Nc2c(C#N)c(C)c(C)n2Cc2ccccc2)cc1`, the AC50 is 3.55 µM (active).
As for `COc1ccc(-c2csc(N3C(=N)SCC3=O)n2)cc1`, the AC50 was 3.55 µM (active).
With `O=C(O)C12CC3(C(=O)O)CC(C(=O)O)(CC(C(=O)O)(C1)C3=O)C2=O`, the “activity, negative = inhibition” value was -3.16% [at 11.4 µM].
Still for that read-out and setting: for `C=CC[C@@H]1C=C[C@H](O/N=C(\C)CCN2CCCCc3nc(C)c(C)cc32)[C@H](CO)O1` the value was 0.735% [at 11.4 µM]; for `Nc1nc(SCc2ccccc2Cl)cc(C(=O)O)n1`, 0.0938% [at 11.4 µM].
As to `COc1c(/C=N/Nc2ccc([N+](=O)[O-])cc2[N+](=O)[O-])c(C)nn1-c1ccccc1`, the AC50 was 20 µM (active).
Take `C/C(CCC(=O)OC[C@@H]1O[C@H](C#Cc2ccccc2)C=C[C@@H]1Oc1ccc(C)cc1)=N/OC[C@@H](O)[C@H]1O[C@H]2OC(C)(C)O[C@H]2[C@@H]1O`: the activity, negative = inhibition is -25.1% [at 11.4 µM].
On to `Cc1ccccc1-c1nc(-c2ccc(NC(=O)c3cccs3)cc2)no1`, for which the AC50 is 12.6 µM (active).
Regarding `Cc1ccc(C(C)C)n1C(=O)OC(C)(C)C`, the activity, negative = inhibition was 0.745% [at 11.4 µM].
Still for that read-out and setting: next, `CO[C@@H]1/C=C\CC(=O)N[C@@H](C)C(=O)OC[C@H](NS(=O)(=O)c2ccc(C)cc2)[C@H](C)/C=C\CC(=O)OC[C@H]1C`: 14.6% [at 11.4 µM].
Turning to `O=c1[nH]c(SCc2cccc([N+](=O)[O-])c2)nc2nc[nH]c12`, the activity, negative = inhibition was 4.13% [at 11.4 µM].
Take `Clc1ccc(Cl)c(SCCCN2CCNCC2)c1`: the activity, negative = inhibition was -3.39% [at 11.4 µM].
With `O[C@H](C[C@@H]1CCCCN1)c1ccc2c(c1)oc1ccccc12`, the activity, negative = inhibition is -4.01% [at 11.4 µM].
For the compound `COC(=O)[C@@H]1CC[C@H](C)[C@@H](c2ccc(C)cc2)N1C(=O)c1ccc(/C=N\O[C@@H](C)c2cn([C@H](CO)Cc3ccccc3)nn2)cc1`, the AC50 is 3.16 µM (active) and 2.51 µM (active).
In the case of `CN(C)C(=O)c1ccc(-c2ccc3ncnc(Nc4ccc(F)cc4)c3c2)cc1`, the activity, negative = inhibition is 6.1% [at 2.29 µM].
Regarding `O=C(Nc1ccccc1N1CCN(C(=O)c2ccccc2)CC1)c1cc(Br)ccc1Cl`, the AC50 was 2.51 µM (active).
For `C#CCCCO/N=C1/C[C@@H](O)[C@@H](O)[C@@H]2[C@@H]3C(=O)N(Cc4ccccc4)C(=O)[C@H]3CC[C@H]12`, the activity, negative = inhibition is -13.5% [at 11.4 µM].
